Test systems include NCI-H23 lung; NCI-H226 lung; NCI-H322M lung; HOP-62 NSCLC; NCI-H460 lung; NCI-H522 lung; A549/ATCC NSCLC; 786-0 renal; COLO 205 colon; DU-145 prostate; K-562 leukemia; MALME-3M melanoma; MDA-MB-231 breast; RXF 393 renal; SF-268 CNS; SF-539 CNS; UACC-257 melanoma; M14 melanoma; SF-295 CNS; HCT-15 colon.
Common to all, as to test: NCI-60 one-dose screen, 48 h (100 = growth as untreated, 0 = no growth, -100 = all killed)
Details in all cases: 10 µM unless noted

Structures are written as SMILES. The panel holds about 83,000 compounds, 20% with a hit somewhere; the sample as a whole holds those more often.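 Percent growth is the endpoint: 0 to 100 indicates growth inhibition (40 means 60% inhibition), 0 means no net growth, and negative values indicate cell death.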 A number with no mark means an inactive call. Activity calls are given as the source filed them. Rule for the calls: active = growth percent below 10; inactive = the rest.

In the case of `CCN(CC)c1ccc(C(O)C2=CC(=O)c3ccccc3C2=O)cc1` (stereo not given), the growth in the assay on NCI-H23 lung is -2.03% (active); with NCI-H226 lung, 37.5%; with NCI-H322M lung, 25.2%; in the assay on HOP-62 NSCLC it was -12.7% (active); in the assay with NCI-H460 lung it was 7.97% (active); in the assay on NCI-H522 lung it was -62.2% (active). In addition, the growth was 47.6% in the assay with A549/ATCC NSCLC; 3.34% (active) with 786-0 renal; 21.6% with COLO 205 colon; 3.92% (active) in the assay on DU-145 prostate; 2.86% (active) in the assay on K-562 leukemia; -11.3% (active) in the assay with MALME-3M melanoma. In addition, the growth is -51% (active) in the assay with MDA-MB-231 breast; -80.2% (active) in the assay on RXF 393 renal; -30.9% (active) in the assay with SF-268 CNS; -38.2% (active) in the assay on SF-539 CNS; 9.28% (active) with UACC-257 melanoma; 13.8% in the assay on M14 melanoma.
As for `CSc1ccc2c(c1)N(CCC1CCCCN1C)c1ccccc1S2` (stereo not given), the growth in the assay on NCI-H23 lung was 83.9%; in the assay with NCI-H226 lung, 107%; in the assay with NCI-H322M lung, 64%; in the assay with HOP-62 NSCLC it was 68.8%; in the assay on NCI-H460 lung, 46.8%; with NCI-H522 lung, 56.3%. For the same compound, the growth in the assay with A549/ATCC NSCLC is 63.9%; in the assay with 786-0 renal it was 43.9%; with COLO 205 colon it was 18.9%; in the assay with DU-145 prostate, 68.7%; in the assay with K-562 leukemia, 1.49% (active); with MALME-3M melanoma it was 72.8%. The growth is 46.3% with MDA-MB-231 breast; 26.7% in the assay with RXF 393 renal; 54.5% with SF-268 CNS; 58.4% in the assay on SF-295 CNS; 32.8% in the assay with UACC-257 melanoma; -57.9% (active) in the assay on M14 melanoma. Besides, in the assay on HCT-15 colon, the growth was 43.4%.
`COC(=O)[C@]12CC[C@@H](C)[C@H](C)[C@@H]1C1=CC[C@@H]3[C@@]4(C)C[C@@H](OC(=O)c5ccco5)[C@H](O)[C@@](C)(CO)[C@@H]4[C@H](O)C[C@@]3(C)[C@]1(C)CC2`: the growth in the assay with NCI-H23 lung is -84.1% (active); in the assay on NCI-H226 lung, -53.4% (active); in the assay with NCI-H322M lung it was -93.8% (active); in the assay with HOP-62 NSCLC it was -88.3% (active); in the assay with NCI-H460 lung, -84.7% (active); in the assay on NCI-H522 lung, -83.3% (active). The growth was -92.7% (active) with A549/ATCC NSCLC; -77.8% (active) in the assay on 786-0 renal; -93.3% (active) in the assay with COLO 205 colon; -100% (active) in the assay on DU-145 prostate; -100% (active) in the assay on K-562 leukemia; -73.4% (active) in the assay on MALME-3M melanoma. Further, the growth with MDA-MB-231 breast is -65.7% (active); in the assay with RXF 393 renal, -79% (active); in the assay with SF-268 CNS it was -79.6% (active); in the assay with SF-295 CNS, -98.3% (active); in the assay on SF-539 CNS it was -90.1% (active); with M14 melanoma it was -59.5% (active). For the same compound, the growth in the assay with HCT-15 colon is -95.7% (active).
As to `COC(=O)[C@]12CC[C@@H](C)[C@H](C)[C@@H]1C1=CC[C@@H]3[C@@]4(C)C=C(O)C(=O)[C@@]5(C)COC(=C54)C[C@@]3(C)[C@]1(C)CC2`, the growth is -73.1% (active) in the assay on NCI-H23 lung; -48.9% (active) with NCI-H226 lung; -25.3% (active) with NCI-H322M lung; -50.8% (active) with HOP-62 NSCLC; -66.2% (active) with NCI-H460 lung; -70.2% (active) in the assay with NCI-H522 lung. Further, the growth in the assay with A549/ATCC NSCLC was -59.5% (active); with 786-0 renal it was -89.5% (active); with COLO 205 colon, -63.9% (active); with DU-145 prostate, -80.7% (active); in the assay on K-562 leukemia it was -97.8% (active); in the assay on MALME-3M melanoma it was -59% (active). Moreover, the growth with MDA-MB-231 breast was -52.7% (active); in the assay with RXF 393 renal, -82.4% (active); with SF-268 CNS, -45.3% (active); with SF-295 CNS, -57.4% (active); in the assay with SF-539 CNS, -91.4% (active); in the assay with M14 melanoma it was -63.2% (active). Further, the growth in the assay with HCT-15 colon is -82.3% (active).
As to `O=C(/C=C/c1cc2ccccc2[nH]c1=O)c1ccc(Cl)cc1`, the growth in the assay with NCI-H23 lung was 25.7%; in the assay on NCI-H226 lung it was 40.7%; with NCI-H322M lung it was 62.4%; in the assay with HOP-62 NSCLC it was 44.4%; in the assay on NCI-H460 lung it was 12%; in the assay with NCI-H522 lung it was -57.5% (active). The growth in the assay with A549/ATCC NSCLC is 42.1%; with 786-0 renal, 43%; in the assay on COLO 205 colon, 49.4%; with DU-145 prostate, 12.4%; in the assay on K-562 leukemia, 17.1%; in the assay on MALME-3M melanoma, 46.4%. In addition, the growth with MDA-MB-231 breast was 32.2%; in the assay on RXF 393 renal, 12.9%; in the assay with SF-268 CNS, 30.7%; in the assay on SF-295 CNS, 42.7%; with UACC-257 melanoma it was 45.3%; in the assay on M14 melanoma, 44.7%. The growth with HCT-15 colon was 41.6%.
Regarding `CC(=O)Oc1ccc(C2OC(c3ccc4ccccc4c3OC(C)=O)=NN2C(C)=O)c(OC(C)=O)c1` (stereo not given), the growth was 28.8% with NCI-H23 lung; 15.7% in the assay on NCI-H226 lung; 24.4% in the assay with NCI-H322M lung; 14.7% in the assay on HOP-62 NSCLC; 6.03% (active) in the assay with NCI-H460 lung; 4.49% (active) in the assay on NCI-H522 lung. Besides, the growth is 6.76% (active) with A549/ATCC NSCLC; 5.71% (active) in the assay on 786-0 renal; 15.9% in the assay with COLO 205 colon; 22.7% in the assay with DU-145 prostate; 4.1% (active) in the assay on K-562 leukemia; 8.98% (active) in the assay on MALME-3M melanoma. For the same compound, the growth in the assay with MDA-MB-231 breast was 39.9%; in the assay with RXF 393 renal, 1.4% (active); in the assay on SF-268 CNS it was 13.7%; in the assay with SF-539 CNS, 13.9%; in the assay with UACC-257 melanoma, -28.2% (active); in the assay on M14 melanoma, 3.34% (active). Moreover, the growth in the assay with HCT-15 colon was 34.1%.
As for `CN(C)c1nc(N)nc(Cn2c(-c3nonc3N)nc3ccccc32)n1`, the growth with NCI-H23 lung is 90.4%; in the assay with NCI-H226 lung, 91.3%; in the assay on NCI-H322M lung it was 103%; in the assay with HOP-62 NSCLC, 81%; with NCI-H460 lung, 95.6%; in the assay with NCI-H522 lung, 77.5%. For the same compound, the growth in the assay with A549/ATCC NSCLC is 86.7%; in the assay on 786-0 renal, 99.2%; in the assay on COLO 205 colon, 83.7%; in the assay with DU-145 prostate, 109%; with K-562 leukemia, 23.1%; in the assay with MALME-3M melanoma it was 88%. Further, the growth in the assay with MDA-MB-231 breast was 76.7%; with RXF 393 renal it was 89.6%; in the assay with SF-268 CNS, 101%; with SF-539 CNS, 86.5%; with UACC-257 melanoma it was 93.3%; in the assay on M14 melanoma, 72.7%.
`CC1CC(C)/C(=N/NC(N)=O)C(C(O)CC2CCC(=O)NC2=O)C1` (stereo not given): the growth in the assay with NCI-H23 lung is 36.1%; in the assay on NCI-H226 lung, 42.3%; in the assay with NCI-H322M lung, 14.4%; with HOP-62 NSCLC, 49.3%; in the assay on NCI-H460 lung, 31.7%; with NCI-H522 lung, 18%. The growth in the assay with A549/ATCC NSCLC is 27.7%; in the assay with 786-0 renal, 25%; with COLO 205 colon it was 42.1%; in the assay with DU-145 prostate it was 37.4%; in the assay with K-562 leukemia it was 40.8%; with MALME-3M melanoma, 35.6%. Moreover, the growth was 46.9% in the assay on MDA-MB-231 breast; 38.2% in the assay with RXF 393 renal; 34.1% with SF-268 CNS; -9.66% (active) with SF-295 CNS; 54.9% in the assay on UACC-257 melanoma; 34.1% with M14 melanoma. In the assay with HCT-15 colon, the growth is 37.8%.
